# Screening data deposited in PubChem by National Center for Advancing Translational Sciences (NCATS).
# BAZ2B block – BAZ2B (human) inhibition; AID 504333; Potency, µM (doses to about 114 µM), without a hit: at the top dose activity change, negative = inhibition, hits mostly inhibitors; Q9UIF8; AlphaScreen BAZ2B-H3K14Ac peptide displacement; actives 4.4% (n = 360,000); note: potency is the fitted concentration of half-maximal effect; % is set by controls: 0 for no effect and ±100 for the full control effect; nearly all actives have a fitted effect of over 60% in size
#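 AlphaScreen displacement of biotin-H3(5-23)K14Ac peptide (50 nM final) from BAZ2B (50 nM final) in PBS pH 7.4, 0.01% Tween-20; complex preformed 30 min RT, then compounds (top 110 uM) 30 min RT, beads 20 min dark.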
# G9a inh – inhibitors of human histone lysine methyltransferase G9a. G9a H3K9 monomethylation, AlphaScreen, 2 h. actives 8.8% (n = 350,000). Potency, µM (doses to about 102 µM), without a hit: at the top dose activity, negative = inhibition, most hits filed as inhibitors. Q96KQ7. AID 504332; note: potency is the fitted concentration of half-maximal effect; % is set by controls: 0 for no effect and ±100 for the full control effect; nearly all actives have a fitted effect of over 75% in size
# Target sequence (Q96KQ7 913-1193 limits assumed): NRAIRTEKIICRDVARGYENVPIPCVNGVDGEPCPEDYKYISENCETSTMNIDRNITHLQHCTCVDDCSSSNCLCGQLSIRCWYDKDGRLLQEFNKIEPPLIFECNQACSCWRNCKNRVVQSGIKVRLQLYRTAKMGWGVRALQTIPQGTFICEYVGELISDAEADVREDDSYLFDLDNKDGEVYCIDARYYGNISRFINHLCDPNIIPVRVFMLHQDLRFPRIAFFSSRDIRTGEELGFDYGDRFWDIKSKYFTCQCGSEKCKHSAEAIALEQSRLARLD
#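 AlphaScreen read-out: biotin-H3K9 peptide (500 nM) methylation by 20 nM enzyme with 20 uM SAM, 2 h at room temperature after 15 min compound preincubation; anti-monomethyl H3K9 antibody plus donor/acceptor beads, 10 min dark.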
# JMJD2A Tudor inh – JMJD2A Tudor domain (human) inhibition | actives 4.4% (n = 390,000) | Potency, µM (doses to about 114 µM), without a hit: at the top dose activity change, negative = inhibition, actives largely listed as inhibitors | AlphaScreen JMJD2A-Tudor / H3K4me3 peptide binding | AID 504339 | O75164; note: potency is the fitted concentration of half-maximal effect; % is set by controls: 0 for no effect and ±100 for the full control effect; nearly all actives have a fitted effect of over 50% in size
# HP1b binding inh – blocks HP1-beta chromodomain binding to methylated histone tails. P83916. AlphaScreen HP1-beta / biotin-H3K9me3 peptide binding. Potency, µM (titrated, usually from 114 µM), inactives show at the highest dose activity change, negative = inhibition, usual class: inhibitors. actives 0.56% (n = 390,000); note: potency is the fitted concentration of half-maximal effect; nearly all actives have a fitted effect of over 70% in size
# Target sequence (P83916 whole entry, looked up): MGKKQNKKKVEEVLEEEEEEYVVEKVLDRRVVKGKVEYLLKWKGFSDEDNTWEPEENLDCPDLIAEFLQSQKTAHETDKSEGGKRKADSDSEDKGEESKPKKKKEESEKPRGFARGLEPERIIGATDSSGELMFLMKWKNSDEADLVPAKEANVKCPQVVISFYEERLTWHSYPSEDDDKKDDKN
#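 HP1-beta protein (50 nM final) preincubated 30 min at room temperature with biotinylated H3(1-18)K9me3 peptide (50 nM) in PBS pH 7.4, 0.01% Tween-20, then compound added for 30 min. AlphaScreen streptavidin donor/nickel chelate acceptor beads (10 ug/mL final), 30 min dark, luminescence read.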
# Six1-Eya2 blk – blocks human Six1 binding to Eya2. actives 0.56% (n = 360,000). AlphaScreen GST-Six1/His-Eya2 binding, biochemical; active compounds read low. AID 651725. activity change, % (concentration not given with the values). Q15475+O00167; in the data active = activity change below about -65%; inconclusive = mostly about -30% to -63%; note: % is set by controls: 0 for no effect and ±100 for the full control effect
#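 Six1/Eya2 binding was read as AlphaScreen signal after compounds were pinned into GST-Six1 plus His-tagged Eya2 (5X stock 250/500 nM) in pH 8.0 Tris/NaCl/TCEP buffer, beads added, then incubated 1 h, 37 C, dark.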
# CtBP-E1A inh – CtBP/E1A binding inhibition | AlphaScreen GST-E1A/His-CtBP binding, 1536-well; active compounds read low | activity change, % (concentration not given with the values) | actives 0.49% (n = 340,000); in the data active = activity change below about -65%; inconclusive = mostly about -30% to -63%; note: % is set by controls: 0 for no effect and ±100 for the full control effect
#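 Homogeneous bead-based format: GST-tagged E1A captured on glutathione donor beads, His-tagged CtBP on nickel acceptor beads; compounds precede bead addition by 2 h at 37 °C.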
# The depositor's hits bear a star; ? = inconclusive; nt = no result given; [ ] = remark or other dose. Compounds with a hit are over-represented: about 10% of the library has one in this group of screens. Unless noted, calls come from the whole dose curve; as a rule, active = well fitted inhibition curve with a large enough effect; inconclusive = small, poorly fitted or top-dose-only effect; inactive = no such curve, though single readings can be large or run the other way.
SMILES,BAZ2B block,G9a inh,JMJD2A Tudor inh,HP1b binding inh,Six1-Eya2 blk,CtBP-E1A inh
CCN(CC)CCn1c2c(c(SCC(=O)NCc3ccccc3)nc1=O)CCC2,12%,-24%,-10%,25%,10,-15
O=S(=O)(Nc1ccc(-c2cn3c(n2)SCC3)cc1)c1cccs1,-27%,35µM*,-31%,2%,-3,?
O=C(c1cc(Br)ccc1Cl)N1CCN(c2ccccn2)CC1,5%,nt,-18%,17%,2,0
CCCCN(CC)CCNc1ncnc2onc(-c3ccc(Cl)cc3)c12,-18%,3%[59 µM],-12%,27%,nt,nt
Cn1c(N)c(-c2ccccc2)c2ccc([N+](=O)[O-])cc2c1=O,?,35µM*,?,?,-13,-3
CCOCCCn1c(SCC(=O)Nc2oc(C)c3c(C)n[nH]c(=O)c23)nnc1-c1ccncc1,3%,35µM*,-20%,11%,4,-1
CCOc1[nH]c(/N=C/c2ccccc2)c(C#N)c1C#N,nt,nt,-17%,6%,nt,nt
CC(=O)Nc1ccc(-c2ccnc3c2CC(C(=O)Nc2cccc(C(F)(F)F)c2)O3)cc1 (stereo not given),nt,nt,nt,nt,0,-13
C=CCN1C(=O)N/C(=C/c2ccc(N3CCOCC3)o2)C1=O,1%,32µM*,nt,nt,nt,nt
COc1cc(CN2CCc3ccccc3C2)cc([N+](=O)[O-])c1O,?,8.9µM*,22µM*,?,3,nt
Cc1ccc(C(=O)NC(=S)NNC(=O)CC#N)cc1,-26%,8.9µM*,?,11%,-5,-12
O=C(COc1ccccc1[N+](=O)[O-])N/N=C/C=C/c1ccco1,-38%,40µM*,-13%[57.1 µM],19%,-18,-12
CCC(C(=O)Nc1cc(F)ccc1F)n1nc(-c2cc(C)ccc2C)ccc1=O (stereo not given),1%,2%[59 µM],-18%,21%,nt,nt
CCOc1cc(-c2cc(-c3ccc(C)cc3)nc(N)c2C#N)ccc1O,-12%,-33%[59 µM],-13%,29%,-15,-6
CC(C)(C)c1ccc(C(=O)Nc2nnc(C3=COCCO3)o2)cc1,?,-1%,-12%,17%,-18,-22
COc1cccc(-n2ccnc2SCC(=O)Nc2cccc(C)c2C)c1,?,?,-35%,-2%[57 µM],nt,nt
COc1ccc(N(CC(=O)NCCc2ccccc2)C(=O)CCC(=O)Nc2nccs2)cc1,-2%,56µM*,-8%,?,11,-1
NC(N)=NCCC[C@H](NC(=O)CNC(=O)c1ccccc1)C(=O)Nc1cc(C(F)(F)F)ccc1Cl,nt,nt,-30%,nt,nt,nt
O=NN(Cc1cccnc1)C(=O)NC1CCCCC1,nt,nt,nt,nt,3,11
NS(=O)(=O)c1ccc(NC(=S)NC2CCCC2)cc1,-5%,8.9µM*,6%,29%,-7,6
CCOC(=O)c1cccc(NC(=O)c2cn(-c3cccc(OC)c3)c(=O)c3ccccc23)c1,1%,10µM*,8%,20%,nt,nt
CC(C)NCC(O)Cn1c2c(c3ccccc31)CCc1c-2cnn1-c1ccccc1 (stereo not given),?,?,50µM*,?,-27,-27
Cc1c(N)cc(N)cc1C(=O)O,-35%,79µM*,-12%,1%,-9,-24
Cc1cc(Cc2cc(C)c(N)cc2C)c(C)cc1N,35µM*,nt,-28%,-1%,-1,-5
NS(=O)(=O)c1ccc(NC(=S)NCc2ccc(Cl)cc2)cc1,-26%,8.9µM*,-23%,?,-3,-1
CCOC(=O)c1ccc(N2Cc3ccccc3C2=NC(=O)c2ccncc2)cc1,-1%,?,-2%,46%,-3,10
